Laboratory results published in PubChem BioAssay (Tox21).
Inconclusive results are not listed. Entries that show only a call come without a potency. A number with no mark means an inactive call. Activity calls are given as the source filed them. Calls follow the shape of the dose curve; as a rule, active = well fitted cell-killing curve with a large enough effect in the repeat runs; inconclusive = weak or mixed curves, or effect the other way; inactive = flat fitted curve, though single readings scatter.

Test: cAMP Responsive Elements (CRE) small molecule agonists, cell-based qHTS assay: qHTS cell viability counter screen (AID 2060914); also: nearly all actives have a fitted effect of over 50% in size
Settings: CRE-bla HEK293T viability, CellTiter-Glo luminescence, 5 h; series mostly up to 92.4 µM
Excerpt: National Center for Advancing Translational Sciences [NCATS]
Division of Preclinical Innovation [DPI]
U.S. Environmental Protection Agency [EPA]
National Institutes of Environmental Health Sciences [NIEHS]
National Toxicology Program [NTP]
U.S. Food and Drug Administration [FDA]
CREB (cyclic-AMP Responsive Element Binding Protein) is a cellular transcription factor. It binds to certain DNA sequences called cAMP Responsive Elements (CRE) and regulates the transcription of the genes. […] This cell line can be used to find agonists/antagonists of the cyclic AMP signaling pathway. The activation of the report gene under culture conditions can be detected by fluorescence intensity. This cell line has been used to screen the Tox21 10K compound library to identify agonists that induce oxidative stress. The cytotoxicity of the Tox21 compound library against the CRE-bla cell line was tested in parallel by measuring the cell viability using CellTiter-Glo assay (Promega, Madison, WI) in the same wells.
Tox21 Assay Protocol Summary:
CRE-bla Hek 293T cells were suspended in assay medium (DMEM containing 10% dialyzed FBS, 0.1 mM NEAA, 1 mM sodium pyruvate and 25 mM HEPES) and dispensed at 2,000 cells/5 uL /well into 1536-well black wall/clear bottom plates using a Multidrop Combi (ThermoFisher Scientific, Waltham, MA) dispenser. After the assay plates were incubated at 37 C/5% CO2 for 18 hrs, 23 nL of compounds dissolved in DMSO, positive controls or DMSO only was transferred to the assay plate by a pintool workstation (Kalypsys, San Diego, CA). After the plates were incubated at 37 C/5% CO2 for 3 hrs, 1 uL of LiveBLAzer B/G FRET substrate (Invitrogen, Carlsbad, CA) was added to each well using Bioraptr Flying Reagent Dispenser (FRD, Aurora Discovery, San Diego, CA). The plates were incubated at room temperature for 2 h, then fluorescence intensities were measured using an Envision plate reader (PerkinElmer, Shelton, CT) at Excitation 405nm, Emission 460nm and 530nm. The % activity was determined from the ratio of 460nm/530nm. For cell viability readout that measures cytotoxicity, 4 uL /well of CellTiter-Glo reagent was added into the assay plates using Bioraptr FRD. After 30 min incubation at room temperature, the luminescence intensity in the assay plates was measured using a ViewLux (PerkinElmer, Shelton, CT) plate reader.
Potency is read from the fitted curve at half-maximal effect.

Q: Which Potency does the source give for CC(C)N(c1ccccc1)C(C)C here?
A: inactive

Q: For CC(C)=CC1CC(C)CCO1 (stereo not given), which Potency is on record?
A: inactive

Q: With Cc1ccsc1/C=C/C1=NCCCN1C as the molecule, how does the Potency read?
A: inactive

Q: With Cn1cnc2c(=O)[nH]c(N)nc21 as the molecule, how does the Potency read?
A: inactive

Q: Which Potency does the source give for CO/N=C(/C(=O)N[C@@H]1C(=O)N2C(C(=O)O)=C(COC(N)=O)CS[C@H]12)c1ccco1 here?
A: inactive

Q: For CC(=O)Oc1c(C)c(C)c2c(c1C)CC[C@@](C)(CCC[C@H](C)CCC[C@H](C)CCCC(C)C)O2, which Potency is on record?
A: inactive

Q: Which Potency does the source give for CC(=O)[C@@]1(O)CC[C@H]2[C@@H]3CCC4=CC(=O)CC[C@]4(C)[C@H]3CC[C@@]21C here?
A: inactive

Q: Which Potency does the source give for O=C(O)CCCCCCCC(=O)O here?
A: inactive

Q: For C[C@]1(Cn2ccnn2)[C@H](C(=O)O)N2C(=O)C[C@H]2S1(=O)=O, which Potency is on record?
A: inactive

Q: For CC(C)OC(=O)C(O)(CC(=O)O)CC(=O)O, which Potency is on record?
A: inactive

Q: With O=C(Nc1ccc(Cl)cc1)Nc1ccc(Cl)c(C(F)(F)F)c1 as the molecule, how does the Potency read?
A: 23.7 µM (active)

Q: With C=C(C)C1CCC(C)(O)CC1 (stereo not given) as the molecule, how does the Potency read?
A: inactive

Q: With C[C@@H](O[C@H]1OCCN(Cc2n[nH]c(=O)[nH]2)[C@H]1c1ccc(F)cc1)c1cc(C(F)(F)F)cc(C(F)(F)F)c1 as the molecule, how does the Potency read?
A: inactive

Q: Which Potency does the source give for CO[C@]1(NC(=O)CSC(F)F)C(=O)N2C(C(=O)O)=C(CSc3nnnn3CCO)CO[C@H]21 here?
A: inactive

Q: With CCCCCCCC/C=C\CCCCCCCC(=O)NCc1ccc(O)c(OC)c1 as the molecule, how does the Potency read?
A: inactive

Q: With O=C(O)Cc1cccc(-c2cc(CCCCCCc3ccc(O[C@H]4O[C@H](CO)[C@@H](O)[C@H](O)[C@@H]4O)c(-c4cccc(CC(=O)O)c4)c3)ccc2O[C@H]2O[C@H](CO)[C@@H](O)[C@H](O)[C@@H]2O)c1 as the molecule, how does the activity change, negative = cytotoxicity read?
A: 10.9% [at 0.349 µM]

Q: Which Potency does the source give for CC(=O)CC(C)(C)C1CCCCC1 here?
A: inactive

Q: With C=CCCCCCCCCC(=O)O as the molecule, how does the Potency read?
A: inactive

Q: Which Potency does the source give for O=C(/C=C/C=C/c1ccc2c(c1)OCO2)N1CCCCC1 here?
A: inactive

Q: For CC(=O)OC(C)OC(C)=O, which Potency is on record?
A: inactive

Q: For O=C(O)CCC(=O)Nc1ccc(S(=O)(=O)Nc2nccs2)cc1, which Potency is on record?
A: inactive

Q: With CCC1Nc2cc(Cl)c(S(N)(=O)=O)cc2S(=O)(=O)N1 (stereo not given) as the molecule, how does the Potency read?
A: inactive

Q: With Nc1ccn([C@@H]2O[C@H](CO)[C@@H](O)C2O)c(=O)n1 (stereo not given in full) as the molecule, how does the Potency read?
A: inactive

Q: With CC1(C)C(O)C(C)(C)C1O (stereo not given) as the molecule, how does the Potency read?
A: inactive

Q: For CC(=O)C1=C(C)[C@@H]2C[C@@]3(C1)[C@H](C)CC[C@H]3C2(C)C, which Potency is on record?
A: inactive

Q: Which Potency does the source give for c1ccc(Sc2ccccc2)cc1 here?
A: inactive

Q: Which Potency does the source give for CCN(CC)CC1CCCCN1CC(=O)N1c2ccccc2C(=O)Nc2cccnc21 (stereo not given) here?
A: inactive

Q: Which Potency does the source give for Oc1cccc(O)c1 here?
A: inactive

Q: With CCOC(=O)CC(=O)C(=O)OCC as the molecule, how does the Potency read?
A: inactive

Q: Which Potency does the source give for O=C(/C=C/c1ccc(O)c(O)c1)O[C@@H](C(=O)O)[C@@H](OC(=O)/C=C/c1ccc(O)c(O)c1)C(=O)O here?
A: inactive

Q: For CCCc1c(OCCCCc2nn[nH]n2)ccc(C(C)=O)c1O, which Potency is on record?
A: inactive

Q: With NC[C@H](O)c1ccc(O)c(O)c1 as the molecule, how does the Potency read?
A: inactive

Q: Which Potency does the source give for O=C(O)c1ccccc1[N+](=O)[O-] here?
A: inactive

Q: For COc1ccc(OC(F)(F)F)cc1CN[C@H]1CCCN[C@H]1c1ccccc1, which Potency is on record?
A: inactive

Q: For O=[N+]([O-])c1ccc2c(c1)Cc1ccccc1-2, which Potency is on record?
A: inactive

Q: With O=C(O)c1cc(C(=O)O)cc([N+](=O)[O-])c1 as the molecule, how does the Potency read?
A: inactive

Q: With O=P(O)(O)OCC(O)CO (stereo not given) as the molecule, how does the Potency read?
A: inactive

Q: For CCN(CC)CC(=O)Oc1ccc(NC(C)=O)cc1, which Potency is on record?
A: inactive

Q: For CC1=C(C(=O)O)N2C(=O)[C@@H](NC(=O)[C@H](N)c3ccccc3)[C@H]2SC1, which Potency is on record?
A: inactive

Q: With Oc1ccc(C(c2ccc(O)cc2)C(Cl)(Cl)Cl)cc1 as the molecule, how does the Potency read?
A: inactive
